Measured values from PubChem BioAssay AID1030 (National Center for Advancing Translational Sciences (NCATS), 2008).
Hit rate of the full screen: of about 220,000 compounds, about 16,000 (7.3%) were called active. Where a call stands in place of a potency, no number is given. Another 25% or so got no clear call; they are omitted. Calls follow the shape of the dose curve; as a rule, active = well fitted inhibition curve with a large enough effect (not every such curve was filed as active); inconclusive = small, poorly fitted or top-dose-only effect, or another doubt; inactive = no such curve, though single readings can be large or run the other way. This excerpt belongs to a sample that is enriched for actives.

target: Aldehyde dehydrogenase 1A1 (Homo sapiens) (UniProt P00352); assay: qHTS Assay for Inhibitors of Aldehyde Dehydrogenase 1 (ALDH1A1); conditions: Purified ALDH1A1, NADH fluorescence, propionaldehyde substrate; series mostly up to 75.3 µM
Sequence (P00352 whole entry, looked up): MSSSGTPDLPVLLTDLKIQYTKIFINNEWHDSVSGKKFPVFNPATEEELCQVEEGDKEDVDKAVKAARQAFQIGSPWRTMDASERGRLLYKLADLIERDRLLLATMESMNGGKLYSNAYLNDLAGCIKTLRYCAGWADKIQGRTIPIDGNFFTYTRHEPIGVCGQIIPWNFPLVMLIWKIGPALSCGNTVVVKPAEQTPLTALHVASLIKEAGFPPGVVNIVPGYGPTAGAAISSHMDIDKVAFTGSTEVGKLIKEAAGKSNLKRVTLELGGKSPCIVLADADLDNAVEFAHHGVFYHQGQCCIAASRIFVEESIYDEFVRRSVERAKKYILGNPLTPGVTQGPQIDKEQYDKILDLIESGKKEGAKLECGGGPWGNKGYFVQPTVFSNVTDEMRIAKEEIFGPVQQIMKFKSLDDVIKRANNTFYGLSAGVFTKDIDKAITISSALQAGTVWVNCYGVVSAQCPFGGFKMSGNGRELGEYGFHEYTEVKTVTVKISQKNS
Potency is read from the fitted curve at half-maximal effect.

Row | SMILES | Potency
1 | Fc1ccc(NC(=S)N2CCc3[nH]c4ccccc4c3C2)cc1 | inactive
2 | Cc1cc(C)nc(NNC2=CC(=O)CC(C)(C)C2)n1 | 25.1 µM (active)
3 | COc1ccc(OCc2cn3c(C)cc(C)nc3n2)cc1 | inactive
4 | CCc1ccc(NC(=O)c2ccc(Cn3cc([N+](=O)[O-])cn3)cc2)cc1 | inactive
5 | CN1C(=O)C(CC(=O)Nc2ccccc2)S/C1=N/c1nccs1 (centres undefined) | inactive
6 | Cc1ccc(C)c(-n2ccnc2SCC(N)=O)c1 | inactive
7 | Cn1c(CCC(=O)OCC(=O)NCc2ccccc2Cl)nc(=O)c2ccccc21 | inactive
8 | Cc1nn(CC#N)c(=O)n1N(C)c1ncc(C(F)(F)F)cc1Cl | inactive
9 | COc1cc(COCC(O)CN2CCN(Cc3ccc4c(c3)OCO4)CC2)cc(OC)c1OC (centres undefined) | inactive
10 | O=C(COc1ccc([N+](=O)[O-])cc1Cl)Nn1cnnc1 | inactive
11 | COC(=O)c1ccc(/C=N/N2C(C)CCCC2C)cc1 (centres undefined) | inactive
12 | O=S(=O)(NCCNS(=O)(=O)c1ccccc1)c1ccccc1 | inactive
13 | CC(C)(C)[C@H]1C=C(C(=O)NCc2ccccc2)O[C@@H](OCc2ccc(CO)cc2)C1 | inactive
14 | CCN(CC(=O)Nc1ccc2c(c1)OCCO2)Cc1cc(=O)oc2cc(C)c(C)cc12 | 10 µM (active)
15 | Cc1ccc(NC(=O)Nc2ccccc2)c(Br)c1 | inactive
16 | CCOC(=O)C(C)Sc1nnc(CSc2nc3nc(C)cc(C)n3n2)o1 (centres undefined) | inactive
17 | COc1ccc(C(C[N+](=O)[O-])n2nc(C)cc2C)cc1 (centres undefined) | 10 µM (active)
18 | CC12C(=O)N(c3ccccc3)C(=O)C1C(c1ccccc1)N1CCCN12 (centres undefined) | inactive
19 | CCCn1nc(Oc2nc(NC(C)C)nc(N(C)C)n2)ccc1=O | inactive
20 | CC(C)(C)C(=O)CSc1nc2ccccc2o1 | inactive
21 | O=C(CCC(=O)c1cccs1)NC1CCCCCC1 | inactive
22 | Cc1ccc(N(C(=O)c2ccc(S(=O)(=O)N(C)C)cc2)C2C=CS(=O)(=O)C2)cc1 (centres undefined) | inactive
23 | CC1=NNC(=O)C1CCC(=O)N/N=C\c1ccc(Cl)c(Cl)c1 (centres undefined) | inactive

Row | SMILES | Potency
24 | CCc1cc2c(=O)c(-c3nc4ccccc4n3C)c(CCCC(=O)O)oc2cc1OC(=O)C(C)(C)C | inactive
25 | CCCCn1nc(C(=O)Nc2ccc(S(=O)(=O)Nc3ncccn3)cc2)c2ccccc2c1=O | inactive
26 | NC1=C([N+](=O)[O-])C(c2ccccc2)C2=C(CCCC2=O)O1 (centres undefined) | inactive
27 | O=c1cnnc(Nc2ccccc2)[nH]1 | inactive
28 | Cn1sc(=O)c2cc(S(=O)(=O)NC3CC3)ccc21 | 0.501 µM (active)
29 | Cc1cc(C)c(S(=O)(=O)NCC2CCC(C(=O)NCc3ccc4c(c3)OCO4)CC2)c(C)c1 (centres undefined) | 28.2 µM (active)
30 | O=c1oc2ccccc2cc1-c1csc(Nc2ccc(O)cc2)n1 | inactive
31 | CN(C(=O)CSc1nnc(-c2c[nH]c3ccccc23)o1)C1CCS(=O)(=O)C1 (centres undefined) | inactive
32 | Cc1ccc(-c2cc(C(=O)N3CCc4ccccc4C3)no2)cc1 | inactive
33 | ClC1(Cl)CC1CSc1ncn[nH]1 (centres undefined) | inactive
34 | O=C(CSc1nc2c(cnn2-c2ccc(F)cc2)c(=O)[nH]1)N1CCCCCC1 | 0.126 µM (active)
35 | CCc1ccc2c(c1)C(c1ccc([N+](=O)[O-])cc1)=NNC(c1ccccc1)=N2 | inactive
36 | COc1ccc(OC)c(NC(=O)N[C@H](Cc2ccccc2)C(=O)NN)c1 | inactive
37 | COc1ccccc1CC(=O)Nc1ccc(F)cc1F | inactive
38 | Cc1cc(C(=O)OCC(=O)c2c(N)n(C)c(=O)n(C)c2=O)c(C)o1 | inactive
39 | Cc1ccccc1CSCC(=O)NC(=O)NC(C)(C)C | inactive
40 | COC(=O)c1c(NC(=O)CN2C(=O)NC(CCc3ccccc3)C2=O)sc2c1CCCCC2 (centres undefined) | 20 µM (active)
41 | Cc1ccc(C2=N/C(=C\c3ccc(OS(=O)(=O)c4ccc(C)cc4)cc3)C(=O)O2)cc1 | 25.1 µM (active)
42 | O=C(c1snnc1-c1ccccc1)N1CCOCC1 | inactive
43 | O=C(Cn1cc(C(F)(F)F)ccc1=O)N/N=C/c1ccc(Cl)cc1Cl | inactive
44 | COCCn1nnnc1C(c1cc2ccc(OC)cc2[nH]c1=O)N1CCc2ccccc2C1 (centres undefined) | 25.1 µM (active)
45 | Cc1cc(/C=N/n2cnnc2)c(C)n1-c1cccc(C(=O)O)c1 | inactive
46 | COc1cccc(NC(=O)c2ccc(Cn3cc([N+](=O)[O-])cn3)o2)c1 | 14.1 µM (active)

Row | SMILES | Potency
47 | CC(=O)c1c(C)[nH]c(C(=O)NCCCN2CCCC2)c1C | inactive
48 | CCOc1ccc(CCNC(=O)C2=C(C)C(=O)OC23CCC(C)CC3)cc1OCC (centres undefined) | inactive
49 | COC(=O)C(C(=O)OC)C1c2ccccc2C=C(C2CC2)N1C(=O)OC (centres undefined) | inactive
50 | Cn1cc(CCC(=O)N2CCCC(C(=O)c3ccc(C(C)(C)C)cc3)C2)cn1 (centres undefined) | inactive
51 | CCC(C(=O)NCc1ccc(OC)cc1)n1nc(C)n2c(cc3occc32)c1=O (centres undefined) | inactive
52 | Cc1ccc(C)c(-n2cc(CN3CCN(C(=O)c4ncn[nH]4)CC3)c(-c3ccccc3)n2)c1 | inactive
53 | CC(C)OC(=O)Cn1nc(C(F)(F)F)c2c1CCCC2 | inactive
54 | O=C1NC(c2cccc(Cl)c2)Nc2ccccc21 (centres undefined) | inactive
55 | CCOc1ccc(CN2CCN(Cc3ccon3)CC2CCO)cc1 (centres undefined) | inactive
56 | Oc1cc(O)c2c(c1)OC(c1ccc(O)c(O)c1)C(O)C2 (centres undefined) | 10 µM (active)
57 | O=C(Nn1c(-c2ccccc2)nc2ccccc2c1=O)c1ccc([N+](=O)[O-])cc1 | inactive
58 | COC(=O)C1=C(C(=O)c2ccc(C)cc2)C(c2ccccc2)n2nnnc2N1 (centres undefined) | 7.08 µM (active)
59 | CSCCC(NS(=O)(=O)/C=C/c1ccccc1)C(=O)N1CCC(C)CC1 (centres undefined) | 14.1 µM (active)
60 | Cc1cc([N+](=O)[O-])c(-c2ccc(/C=N/n3cnnc3)o2)cc1Cl | inactive
61 | COc1ccc(-c2nc3c(c4c2C[C@H](c2ccccc2)OC4)CN(C(=O)c2ccco2)CC3)c(C)c1 | 1.78 µM (active)
62 | CCOc1ccc(-n2c(O)c(/C=N/Nc3nc(C)cc(C)n3)c3ccccc3c2=O)cc1 | 5.01 µM (active)
63 | O=C(CC1C(=O)NCCN1CC(c1ccccc1)c1ccccc1)NCCc1cn[nH]c1 (centres undefined) | 14.1 µM (active)
64 | CC(C)(C)c1cc(C(=O)N/N=C/c2ccc([N+](=O)[O-])s2)n[nH]1 | inactive
65 | COc1ccccc1OCC(=O)OCn1c(SC)nnc(C)c1=O | inactive
66 | C/C(=N\NC(=S)NC1CCCCC1)c1ccc(C)o1 | 12.6 µM (active)
67 | CNC(=S)N/N=C/c1ccc(N2CCOCC2)s1 | 8.91 µM (active)
68 | C/C(=N/NC(=O)c1ccc(Br)o1)c1ccc(C)o1 | inactive
69 | O=S(=O)(Cc1ccccc1)c1nc2ccccc2n1Cc1ccccn1 | inactive

Row | SMILES | Potency
70 | O=C(Nc1ccc(F)cc1)N1CCN(c2ccc(F)cc2)CC1 | inactive
71 | O=C(NNc1ccccn1)c1ccc(Cl)nc1 | inactive
72 | O=C1N=C(N2CCOCC2)S/C1=C\C=C/c1ccccc1 | inactive
73 | CC1(C)CC(CC(=O)O)C(=O)O1 (centres undefined) | inactive
74 | CCc1ccc(NC(=O)Cn2nc(C)c([N+](=O)[O-])c2C)cc1 | inactive
75 | COc1ccc(N2C(=O)CC(N3CCC(C(N)=O)CC3)C2=O)cc1 (centres undefined) | 7.94 µM (active)
76 | CN1CCN(C(=O)CCc2nc(-c3ccc(Cl)cc3)no2)CC1 | inactive
77 | COC(=O)c1sc(C(F)(F)F)c(-c2ccccc2)c1S(=O)(=O)N(C)C | inactive
78 | CN1C(=O)/C(=C\c2cc(Br)cs2)c2ccccc21 | inactive
79 | Cc1ccc(NC(=S)N(CCCN2CCCC2)Cc2cccn2Cc2ccc(Cl)cc2)cc1 | inactive
80 | O=C(CN1C(=O)NC2(CCCC2)C1=O)NCC1CCCO1 (centres undefined) | inactive
81 | CCc1nnc(NC(=O)CSc2nnnn2-c2cccc(C(C)=O)c2)s1 | inactive
82 | CCC1CCCCN1C(=O)CSc1nc2c(c(=O)n(C)c(=O)n2C)n1C (centres undefined) | 12.6 µM (active)
83 | COc1ccc(CC(=O)NCc2nnc(SCC(=O)Nc3nccs3)n2C)cc1 | inactive
84 | O=C(C1CCCO1)N1CCN(C(=S)NC2CC2)CC1 (centres undefined) | inactive
85 | COc1ccccc1C(=O)NNC(=O)c1ccc(NC(=O)c2ccccc2)cc1 | inactive
86 | O=C(O)C1CC=CCC1C(=O)Nc1ccccc1C(=O)N1CCN(c2ccccc2)CC1 (centres undefined) | inactive
87 | Cc1cc(C)c2cc(CN(Cc3cccs3)Cc3nnnn3CC3CCCO3)c(=O)[nH]c2c1 (centres undefined) | 11.2 µM (active)
88 | Cc1nn(-c2ccccc2)c2c1C(c1cccc([N+](=O)[O-])c1)N(c1ccccc1)C(=O)N2 (centres undefined) | inactive
89 | O=C(c1ccc(N2CCOCC2)c([N+](=O)[O-])c1)N1CCN(S(=O)(=O)c2cccs2)CC1 | inactive
90 | COc1cc(/C=N/N=C(\N)c2nonc2N)cc(OC)c1OC | inactive
91 | COc1ccc(C(=O)CSc2nnc(-c3ccco3)o2)cc1 | inactive
92 | COc1cccc2c1OCC(CN1CCN(C3CCCCC3)C(CCO)C1)=C2 (centres undefined) | inactive

Row | SMILES | Potency
93 | CC1CCC(N2CC(=O)N(Cc3ccc4c(c3)OCO4)C(c3ccc(F)cc3)C2=O)CC1 (centres undefined) | inactive
94 | O=C(O)CC(SCC(=O)Nc1ccc(Br)cc1)C(=O)O (centres undefined) | inactive
95 | COc1cc(/C=N/Nc2ccc(C)cc2)cc(Br)c1O | 25.1 µM (active)
96 | CN(C)/N=C/c1cn(-c2ccccc2)nc1-c1cccnc1 | inactive
97 | CCCSC1=C(C#N)C(c2ccccc2C)C(C(=O)OC)C(=O)N1 (centres undefined) | inactive
98 | COc1cc(CC(=O)N/N=C/c2ccccc2)c([N+](=O)[O-])cc1OC | inactive
99 | O=C(NCc1ccncc1)C(=O)NCc1ccco1 | inactive
100 | COCCCNC(=S)NNC(=O)C(O)(c1ccccc1)c1ccccc1 | inactive
101 | O=C(CCN1CCN(C/C=C/c2ccccc2)CC1)Nc1cccc(F)c1 | inactive
102 | O=C(NCc1cccnc1)c1nc(-c2cccs2)no1 | inactive
103 | COc1ccc2nc(NC(=O)[C@@H]3CCCN3C(=O)c3cccs3)sc2c1 | inactive
104 | O=C(COC(=O)c1ccccc1F)Nc1cc(S(=O)(=O)N2CCOCC2)ccc1N1CCCC1 | inactive
105 | COc1ccc(CN2CCC(c3nc4ccc(Cl)cc4[nH]3)CC2)cc1 | inactive
106 | Cc1ccc(C)n1NC(=O)c1ccc([N+](=O)[O-])cc1 | inactive
107 | COc1ccccc1CNC(=O)c1cc(=O)c2ccccc2o1 | inactive
108 | Cc1cc(C)nc(Nc2ncn[nH]2)n1 | inactive
109 | CC(C)C(NC(=O)C1CCC(C(C)(C)C)CC1)C(=O)NCCCN1CCCCC1 (centres undefined) | inactive
110 | CCCOc1ccccc1C1CC(=O)Nc2cc3c(cc21)OCO3 (centres undefined) | inactive
111 | CN(C)C(=O)N1CCNCC1 | inactive
112 | Cc1ccc(NC(=O)C(=O)NCc2ccc(/C=N/NC(=O)c3c(C)nc4cc(C)ccn34)o2)cc1 | inactive
113 | CC(=O)Nc1cccc(-c2nc3ccccc3s2)c1C | inactive
114 | COc1cc(SC#N)ccc1N=Cc1c(C)[nH]n(-c2ccc(C)cc2)c1=O | 0.631 µM (active)
